Test results from PubChem BioAssay (NCATS).
Inconclusive results are not listed. Calls of active or inactive are those of the source. Calls follow the shape of the full dose curve.

These molecules were tested against Nucleoprotein (Lymphocytic choriomeningitis virus (strain Armstrong)) (UniProt P09992) (assay: qHTS for Inhibitors of the Functional Ribonucleoprotein Complex (vRNP) of Lymphocytic Choriomeningitis Arenaviruses (LCMV): LCMV Primary Screen - GLuc reporter signal (AID 1347086; also: nearly all actives have a fitted effect of over 70% in size)). Conditions: LCMV minigenome vRNP cell assay, Gaussia luciferase reporter; series mostly up to 57.5 µM; activity change, negative = inhibition: at the top concentration.
Nucleoprotein (Lymphocytic choriomeningitis virus (strain Armstrong)), sequence (P09992 whole entry, looked up): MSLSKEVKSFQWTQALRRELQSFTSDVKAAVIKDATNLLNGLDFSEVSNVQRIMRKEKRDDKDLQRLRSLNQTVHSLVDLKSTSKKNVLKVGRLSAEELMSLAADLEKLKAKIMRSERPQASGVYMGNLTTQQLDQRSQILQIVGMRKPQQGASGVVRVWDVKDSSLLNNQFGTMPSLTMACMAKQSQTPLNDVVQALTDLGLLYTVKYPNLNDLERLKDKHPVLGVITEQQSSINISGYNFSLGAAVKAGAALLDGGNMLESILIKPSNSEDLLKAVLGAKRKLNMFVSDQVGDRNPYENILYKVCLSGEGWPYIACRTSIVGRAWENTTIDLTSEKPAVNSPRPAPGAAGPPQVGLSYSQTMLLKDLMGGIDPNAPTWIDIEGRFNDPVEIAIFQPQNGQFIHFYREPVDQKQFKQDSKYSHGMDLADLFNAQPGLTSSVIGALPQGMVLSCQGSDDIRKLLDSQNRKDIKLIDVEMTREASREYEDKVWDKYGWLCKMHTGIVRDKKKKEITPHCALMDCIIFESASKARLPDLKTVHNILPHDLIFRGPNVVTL
% is scaled to controls: 0 for no effect and ±100 for the full control effect; potency is read from the fitted curve at half-maximal effect.

Row | Compound | activity change, negative = inhibition | Potency
1 | Cc1cnc(C)c(C)n1 | 17.9% [at 115 µM] (inactive) | –
2 | C=C1CC[C@H](O)C/C1=C/C=C1\CCC[C@]2(C)[C@@H]([C@H](C)CCC(O)C(C)(C)O)CC[C@@H]12 (stereo not given in full) | 9.04% (inactive) | –
3 | Cc1ccc(-c2ccccc2)cc1 | 8.17% [at 115 µM] (inactive) | –
4 | C=C(C)[C@@H]1CCC2=CCC[C@@H](C)[C@]2(C)C1 | 25.7% [at 115 µM] (inactive) | –
5 | CC(=O)O[C@H](COc1c2ccoc2cc2oc(=O)ccc12)C(C)(C)O | 13.9% (inactive) | –
6 | C/C=C(\C)C(=O)O[C@@H]([C@H](O)c1cc2ccc(=O)oc2cc1OC)C(C)(C)O | -0.373% (inactive) | –
7 | C[C@]12O[C@H](C[C@@]1(O)C(=O)O)n1c3ccccc3c3c4c(c5c6ccccc6n2c5c31)CNC4=O | 25.9% [at 5.82 µM] (inactive) | –
8 | C[C@@H]1C(=O)CC2C(C)(C)CCC[C@]2(C)[C@@]1(O)CCc1ccoc1 (stereo not given in full) | 3.23% (inactive) | –
9 | COc1cc2c3c(c1OC)-c1cc(O)ccc1CC3NCC2 (stereo not given) | -3.93% (inactive) | –
10 | C/C=C/c1ccc2oc(-c3ccc(O)cc3)c(C)c2c1 | -15.8% (inactive) | –
11 | COc1cc2ccc(=O)oc2cc1O | 8.98% (inactive) | –
12 | CC/C=C\CC1=C(C)CCC1=O | 21.3% [at 115 µM] (inactive) | –
13 | C=CCc1ccc(O)c(-c2cc(CC=C)ccc2O)c1 | 23.8% (inactive) | –
14 | COc1cc2c(cc1OC)[C@@H]1Cc3cc4c(cc3[C@H](C2)N1C)OCO4 | 5.01% (inactive) | –
15 | CO[C@H]1[C@@H](OC)CC(OC2OC(CO)C(O)C(O)C2O)/C(=C\C#N)[C@@H]1O (stereo not given in full) | -0.922% (inactive) | –
16 | CCCCC/C=C\C/C=C\C/C=C\C=C\C(O)CCCC(=O)O (stereo not given) | -6.07% [at 0.757 µM] (inactive) | –
17 | CC12CCC(=O)C=C1CCC1C2C(O)CC2(C)C(O)CCC12 (stereo not given) | -2.12% (inactive) | –
18 | CC1CCC(=O)O1 (stereo not given) | 12.4% [at 115 µM] (inactive) | –
19 | CC(C)CCC[C@@H](C)[C@@H]1CC[C@H]2C3=CC=C4CC(O)CC[C@]4(C)[C@H]3CC[C@@]21C (stereo not given in full) | -8.14% (inactive) | –
20 | O=C1CCCCCCCCCCCCCCO1 | 25.7% [at 115 µM] (inactive) | –

Row | Compound | activity change, negative = inhibition | Potency
21 | CC(C)(O)c1ccc2c(c1)CCC1C(C)(C(=O)O)CCCC21C (stereo not given) | -0.305% (inactive) | –
22 | Cc1c(O)ccoc1=O | 25.4% (inactive) | –
23 | COc1ccc(-c2cnc(-c3cccnc3)o2)cc1 | -12.4% (inactive) | –
24 | O=C(O)CCCCCCCCCC(=O)O | -6.86% [at 115 µM] (inactive) | –
25 | CC(=O)OCC=C(C)C | 9.39% (inactive) | –
26 | COC(=O)c1ccccc1-n1c(C)nc2ccccc2c1=O | 8.71% (inactive) | –
27 | CN1c2c(nc(N)[nH]c2=O)NCC1CNc1ccc(C(=O)NC(CCC(=O)O)C(=O)O)cc1 (stereo not given) | 6.77% (inactive) | –
28 | CC1=CCC(C(C)C)=CC1 | -0.764% [at 115 µM] (inactive) | –
29 | C=O | -5.07% [at 115 µM] (inactive) | –
30 | COC(=O)c1ccc(=O)c2nc3/c(=C/O)c(O)cc(=O)c3[nH]c12 | 26.2% (inactive) | –
31 | Cc1nc2sccn2c(=O)c1CCN1CCC(=C(c2ccccc2)c2ccc(F)cc2)CC1 | 4.51% (inactive) | –
32 | COc1cc(C(=O)O[C@@H]2CC3CC[C@]2(C)C3(C)C)ccc1O | 31.5% (inactive) | –
33 | c1ccc(-c2ccncc2)cc1 | 7.53% (inactive) | –
34 | C=CCCC[C@@H]1OC(=O)CNC(=O)C([C@@H](C)CC)NC(=O)[C@@H]2CCCN2C(=O)C([C@@H](C)CC)OC(=O)[C@H](Cc2ccccc2)N(C)C(=O)[C@H](C(C)C)NC(=O)C1(C)C (stereo not given in full) | -11.3% (inactive) | –
35 | CO[C@H]1[C@@H]2C=CO[C@@H](O[C@H]3O[C@@H](CO)[C@H](O)[C@@H](O)[C@@H]3O)[C@@H]2[C@@]2(CO)O[C@@H]12 | 0.0231% (inactive) | –
36 | CC1CC2CCCC(O)=C2C(=O)O1 (stereo not given) | 10.7% (inactive) | –
37 | C[C@H](NCc1ccc2c(c1)nc(NC(=O)c1ccc(-c3cn[nH]c3)s1)n2CCc1ccccc1)C(C)(C)C | – | 17.2 µM (active)
38 | CC(=O)OC[C@H]1O[C@@H](Oc2cc(O)cc3oc(-c4ccc(O)cc4)cc(=O)c23)[C@H](O[C@@H]2O[C@@H](C)[C@H](O)[C@@H](O)[C@H]2O)[C@@H](O)[C@@H]1O | -15.9% (inactive) | –
39 | CCCCCCCC/C=C/CCCOC(C)=O | -9.05% [at 115 µM] (inactive) | –
40 | COc1ccc(C2OCC3(O)C(c4ccc(OC)c(OC)c4)OCC23)cc1OC (stereo not given) | -0.13% (inactive) | –
